Inconclusive results are not listed. A call without a number means that no potency is given here. Activity calls are given as the source filed them. The call rests on the fitted dose curve; in most records, active means well fitted inhibition curve with a large enough effect; inconclusive means small, poorly fitted or top-dose-only effect; inactive means flat fitted curve, though single readings scatter.
System: MKL-1
Test: qHTS assay to identify novel small-molecules to repurpose for Merkel cell carcinoma treatment (AID 1296009); further: nearly all actives have a fitted effect of over 60% in size
Details: MCC and control cell lines, CellTiter-Glo viability, 72 h; series mostly up to 46 µM
In short: (§1)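 Viability readout: ATP luminescence (CellTiter-Glo) after 72 hr drug exposure at 37 degree celsius. Dose-response format was 8 points for NPC and 11 points for MIPE; data normalized to in-plate controls.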
Potency means the concentration at half of the fitted maximal effect.

Row | Compound | Potency
1 | CCCCOC(=O)c1ccccc1C(=O)OCc1ccccc1 | inactive
2 | C=C[C@@H]1CN2CCC1C[C@@H]2[C@@H](O)c1ccnc2ccccc12 (stereo partly specified) | inactive
3 | c1ccc(CCCN2CCN(CCOC(c3ccccc3)c3ccccc3)CC2)cc1 | inactive
4 | O=c1[nH]c2ccc(Cl)cc2c(N[C@@H]2CN3CCC2CC3)c1-c1nc2ccccc2[nH]1 | 743 nM (active)
5 | O=C(NCC1CCOCC1)c1cnc(Nc2ccc(Cl)cc2Cl)nc1C(F)(F)F | inactive
6 | CC1(C)CC/C(=C/c2ccc(Cl)cc2)C1(O)Cn1cncn1 (stereo unspecified) | inactive
7 | O=C(N[C@@H](COc1ccc2[nH]c(=O)[nH]c2c1)c1ccccc1)c1cccn(Cc2ccc(F)c(F)c2)c1=O | inactive
8 | O=C(O)COc1nc(Cl)c(Cl)cc1Cl | inactive
9 | CC(C)[C@H]1C(=O)N[C@H](CO)Cc2c[nH]c3cccc(c23)N1C | inactive
10 | COC(=O)c1cncn1C(C)c1ccccc1 (stereo unspecified) | inactive
11 | C[C@]12CCC(=O)C(O)=C1CC[C@@H]1[C@H]3CCC(=O)[C@@]3(C)CC[C@@H]12 | inactive
12 | CCC(=O)O[C@@H]1C=C2CCC3C(CCC4(C)C3CC[C@@H]4OC(=O)CC)C2CC1 (stereo partly specified) | inactive
13 | COC1=CC(C)=C[C@@H](C)[C@@H](O)[C@@H](C)CC(C)=CC=C[C@H](OC)[C@H]([C@@H](C)[C@@H](O)[C@H](C)[C@@]2(O)C[C@@H](O)[C@H](C)[C@@H](C(C)C)O2)OC1=O | 118 nM (active)
14 | O=C1CCC[C@@H]2[C@H]3CCCN4CCC[C@@H](CN12)[C@@H]34 | inactive
15 | CCOCCOC(C)=O | inactive
16 | C[C@]12CC[C@@H]3[C@@H](CCC4=CC(=O)CC[C@@H]43)[C@@H]1CC[C@@H]2OC(=O)CCc1ccccc1 | inactive
17 | Cc1ccc(Cl)c(O)c1 | inactive
18 | CN[C@@H](C)[C@H](O)c1ccccc1 | inactive
19 | Nc1ccc(Cl)cc1 | inactive

Row | Compound | Potency
20 | CC(Cc1ccc(O)cc1)NCC(O)c1cc(O)cc(O)c1 (stereo unspecified) | inactive
21 | CC(C)NCC(O)c1ccc([N+](=O)[O-])cc1 (stereo unspecified) | inactive
22 | O=[N+]([O-])/N=C1\NCCN1Cc1ccc(Cl)nc1 | inactive
23 | C=CC(=O)NCNC(=O)C=C | inactive
24 | O=c1cccc2n1CC1CNC[C@H]2C1 | 14800 nM (active)
25 | O=S(=O)(CC1CS1)c1ccc(Oc2ccccc2)cc1 (stereo unspecified) | 23500 nM (active)
26 | Nc1ccc(N=Nc2ccccc2)cc1 | inactive
27 | CC(=CCCC1=CCC(C2=CC(=O)OC2O)OC1O)CCC1=C(C)CCCC1(C)C (stereo unspecified) | inactive
28 | COc1cc2cc(c1Cl)N(C)C(=O)C[C@H](OC(=O)C(C)C)[C@]1(C)O[C@H]1[C@H](C)[C@@H]1C[C@@](O)(NC(=O)O1)[C@H](OC)C=CC=C(C)C2 | inactive
29 | c1cc2ccc3cccc4ccc(c1)c2c34 | inactive
30 | Nc1ccc(Sc2ccc(N)cc2)cc1 | inactive
31 | C[C@@H]1CC[C@H]2[C@@H](C)C(=O)O[C@@H]3O[C@@]4(C)CC[C@H]1[C@]32OO4 | inactive
32 | O=C(Nc1ccccc1-c1ccc(Cl)cc1)c1cccnc1Cl | inactive
33 | NC1CC1c1ccccc1 (stereo unspecified) | inactive
34 | Cc1c(C(=O)Nc2cccc(C(F)(F)F)c2)cc(-c2ccccc2)n1CCCN1CCOCC1 | inactive
35 | COCCOCCO | inactive
36 | C[C@]12CC[C@H]3[C@@H](CCC4=CC(=O)CC[C@@]43C)[C@H]1CC[C@H]2OC(=O)CCC1CCCC1 | inactive
37 | OCCCBr | inactive

System: MKL-2
Test: as above
Details: MCC and control cell lines, CellTiter-Glo viability, 72 h; series mostly up to 46 µM
In short: as §1

Row | Compound | Potency
38 | CCCCOC(=O)c1ccccc1C(=O)OCc1ccccc1 | inactive
39 | C=C[C@@H]1CN2CCC1C[C@@H]2[C@@H](O)c1ccnc2ccccc12 (stereo partly specified) | inactive
40 | c1ccc(CCCN2CCN(CCOC(c3ccccc3)c3ccccc3)CC2)cc1 | 20900 nM (active)
41 | O=c1[nH]c2ccc(Cl)cc2c(N[C@@H]2CN3CCC2CC3)c1-c1nc2ccccc2[nH]1 | 2640 nM (active)
42 | O=C(NCC1CCOCC1)c1cnc(Nc2ccc(Cl)cc2Cl)nc1C(F)(F)F | inactive
43 | CC1(C)CC/C(=C/c2ccc(Cl)cc2)C1(O)Cn1cncn1 (stereo unspecified) | inactive
44 | O=C(N[C@@H](COc1ccc2[nH]c(=O)[nH]c2c1)c1ccccc1)c1cccn(Cc2ccc(F)c(F)c2)c1=O | inactive
45 | O=C(O)COc1nc(Cl)c(Cl)cc1Cl | inactive
46 | CC(C)[C@H]1C(=O)N[C@H](CO)Cc2c[nH]c3cccc(c23)N1C | inactive
47 | COC(=O)c1cncn1C(C)c1ccccc1 (stereo unspecified) | inactive
48 | C[C@]12CCC(=O)C(O)=C1CC[C@@H]1[C@H]3CCC(=O)[C@@]3(C)CC[C@@H]12 | inactive
49 | CCC(=O)O[C@@H]1C=C2CCC3C(CCC4(C)C3CC[C@@H]4OC(=O)CC)C2CC1 (stereo partly specified) | inactive
50 | COC1=CC(C)=C[C@@H](C)[C@@H](O)[C@@H](C)CC(C)=CC=C[C@H](OC)[C@H]([C@@H](C)[C@@H](O)[C@H](C)[C@@]2(O)C[C@@H](O)[C@H](C)[C@@H](C(C)C)O2)OC1=O | 105 nM (active)
51 | O=C1CCC[C@@H]2[C@H]3CCCN4CCC[C@@H](CN12)[C@@H]34 | inactive
52 | CCOCCOC(C)=O | inactive
53 | C[C@]12CC[C@@H]3[C@@H](CCC4=CC(=O)CC[C@@H]43)[C@@H]1CC[C@@H]2OC(=O)CCc1ccccc1 | inactive
54 | Cc1ccc(Cl)c(O)c1 | inactive

Row | Compound | Potency
55 | CN[C@@H](C)[C@H](O)c1ccccc1 | inactive
56 | Nc1ccc(Cl)cc1 | inactive
57 | CC(Cc1ccc(O)cc1)NCC(O)c1cc(O)cc(O)c1 (stereo unspecified) | inactive
58 | CC(C)NCC(O)c1ccc([N+](=O)[O-])cc1 (stereo unspecified) | inactive
59 | O=[N+]([O-])/N=C1\NCCN1Cc1ccc(Cl)nc1 | inactive
60 | O=c1cccc2n1CC1CNC[C@H]2C1 | 2640 nM (active)
61 | O=S(=O)(CC1CS1)c1ccc(Oc2ccccc2)cc1 (stereo unspecified) | 16600 nM (active)
62 | CC(=CCCC1=CCC(C2=CC(=O)OC2O)OC1O)CCC1=C(C)CCCC1(C)C (stereo unspecified) | inactive
63 | COc1cc2cc(c1Cl)N(C)C(=O)C[C@H](OC(=O)C(C)C)[C@]1(C)O[C@H]1[C@H](C)[C@@H]1C[C@@](O)(NC(=O)O1)[C@H](OC)C=CC=C(C)C2 | inactive
64 | c1cc2ccc3cccc4ccc(c1)c2c34 | inactive
65 | Nc1ccc(Sc2ccc(N)cc2)cc1 | inactive
66 | C[C@@H]1CC[C@H]2[C@@H](C)C(=O)O[C@@H]3O[C@@]4(C)CC[C@H]1[C@]32OO4 | inactive
67 | O=C(Nc1ccccc1-c1ccc(Cl)cc1)c1cccnc1Cl | inactive
68 | NC1CC1c1ccccc1 (stereo unspecified) | inactive
69 | COCCOCCO | inactive
70 | C[C@]12CC[C@H]3[C@@H](CCC4=CC(=O)CC[C@@]43C)[C@H]1CC[C@H]2OC(=O)CCC1CCCC1 | inactive
71 | OCCCBr | inactive
